Screening data: PubChem BioAssay, National Center for Advancing Translational Sciences (NCATS)
The list is not random: actives were taken first. Their share in the collection is about 2.4%.
D2 PAM-1 = D2 dopamine receptor (human) potentiation. 0.34% of 340,000 active. HEK293 T-REx D2, calcium flux, EC20 dopamine potentiation. potentiation, % at 10 µM. P14416;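 active = potentiation over 3 SD above the plate norm, cut at about 30% in these data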; note: 0% is about no effect
Target sequence (P14416 whole entry, looked up): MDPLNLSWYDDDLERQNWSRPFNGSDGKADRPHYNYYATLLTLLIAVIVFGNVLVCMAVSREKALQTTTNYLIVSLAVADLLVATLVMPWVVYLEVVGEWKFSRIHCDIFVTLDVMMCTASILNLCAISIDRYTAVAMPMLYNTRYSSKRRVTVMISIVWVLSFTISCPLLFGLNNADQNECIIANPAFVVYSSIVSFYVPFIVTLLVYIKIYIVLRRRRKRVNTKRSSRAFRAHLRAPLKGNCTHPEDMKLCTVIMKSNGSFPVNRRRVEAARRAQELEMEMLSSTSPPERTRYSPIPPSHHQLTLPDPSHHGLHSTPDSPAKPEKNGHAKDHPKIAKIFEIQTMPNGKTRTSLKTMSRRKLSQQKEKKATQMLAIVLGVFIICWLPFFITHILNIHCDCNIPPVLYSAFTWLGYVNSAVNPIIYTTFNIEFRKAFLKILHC
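Potentiation of an EC20 dopamine calcium response measured kinetically over 180 s, after a preceding 180 s compound-only read flagging agonists. Cells: inducible Hek293 Trex D2 line, 4000/well, cultured overnight at 30 C before dye loading.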
D2 PAM-2 = potentiates the human D2 dopamine receptor allosterically. P14416. DiscoveRx D2 beta-arrestin cells, luminescence, 90 min; 100% = 57 uM dopamine signal. potentiation, % (test concentration not listed). 0.23% of 360,000 active. AID 624464; in the data active = potentiation above about 50%; inconclusive = mostly about 30% to 49%
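D2 cells co-treated with compound plus 50 nM dopamine (EC20) for 90 min at 37 deg C to detect potentiation. Beta-arrestin recruitment was read as enzyme-fragment luminescence after 1 h at ambient temperature. Full response was set by 57 uM dopamine.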
D2 ag-1 = agonists of human D2 dopamine receptor (beta-arrestin) | P14416 | DiscoveRx PathHunter D2 beta-arrestin, luminescence, 90 min; 100% = 57 uM dopamine signal | activation, % (no concentration beside the values) | 0.084% of 360,000 active | AID 624465; in the data active = activation above about 40%; inconclusive = between about 15% and that limit
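Agonist mode: compounds alone added to overnight-plated D2 PathHunter cells for 90 min at 37 C, with 57 uM final dopamine (EC100) defining full response. Beta-arrestin recruitment detected by chemiluminescent reagent, read after 1 h at ambient temperature.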
D2 antag = antagonizes the human D2 dopamine receptor; 2% of 340,000 active; P14416; HEK293 TREx D2 cells, calcium flux, dopamine EC80; inhibition, % at 10 µM; AID 485344; in the data active = inhibition above about 30%; inactive = below that, where a call was filed; note: 0% is about no effect
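Inhibition of EC80 dopamine-driven calcium flux, recorded kinetically, defines activity here; cells are a tetracycline-induced HEK293 T-REx line expressing force-coupled D2.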
D2 ag-2 = D2 dopamine receptor (human) agonism; 0.53% of 340,000 active; activation, % at 2 µM; P14416; HEK293 T-REx D2 cells, calcium flux agonist mode;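 active = activation over 3 SD above normal in the single-dose calcium agonist read, cut at about 30% in these data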; note: 0% is about no effect
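HEK293 Trex D2 cells, tetracycline-induced, o/n 30 C 5% CO2; no-wash Ca dye, RT 30–90 min; 10-cycle baseline, 23 nl cpd added, kinetic Ca read 180 s; agonist hits = positive Ca response.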
An asterisk follows results filed as active; ? = inconclusive; . = no result shown.

SMILES	D2 PAM-1	D2 PAM-2	D2 ag-1	D2 antag	D2 ag-2
COc1ccccc1NC(=O)Cn1c(=O)n(Cc2ccc3c(c2)OCO3)c(=O)c2oc3ccccc3c21	-3	.	.	.	0
Cc1ccc(C)c(S(=O)(=O)c2nnn3c2nc(Nc2ccc(F)c(Cl)c2)c2sccc23)c1	2	.	.	.	0
C/C(Cn1cnc([N+](=O)[O-])n1)=N\NC(=O)c1ccccc1	-9	2	-1	-7	-1
Cc1cc(C)c(C(=O)OCc2csc(CC(=O)Nc3ccccc3C)n2)c(C)c1	13	0	2	-8	0
COc1ccc(/C=C/c2c(-c3ccc(OC)cc3)oc3ccccc23)cc1	-2	-6	-2	8	1
CCOC(=O)C1(C)CCN1C(=O)c1ccco1 (configuration not stated)	.	-7	-7	.	.
O=C(NCc1cccc(Cl)c1)C1CCCN(c2ncnc3onc(-c4ccc(F)cc4)c23)C1 (configuration not stated)	6	.	.	.	-1
CCOc1ccc2ncc3c(-c4cccc(OC)c4)nn(-c4ccccc4)c3c2c1	1	.	.	.	0
CCCSCCCNC(=O)Cn1c(-c2cccs2)cc2ccccc21	5	.	.	.	.
O=C(CCCN1CCC(C(=O)c2ccc(F)cc2)CC1)c1ccc(F)cc1	-19	-5	-3	71*	-3
O=C(NCc1ccncc1)C(=O)NCC(c1ccco1)N1CCN(c2ccccc2F)CC1 (configuration not stated)	-12	-1	7	1	34*
Cc1ccc2ncccc2c1	6	-8	-1	-7	0
COc1ccccc1NC(=O)c1ccc(NC(=O)COC(=O)C2CCCO2)cc1 (configuration not stated)	10	5	4	41*	0
COC(=O)C1=C(C(=O)c2ccc(C)cc2)C(c2ccc(OC)c(OC)c2)n2nnnc2N1 (configuration not stated)	-16	-23	-5	33*	1
CCCCOc1ccc(S(=O)(=O)NNC(=O)c2cc3ccccc3o2)cc1	-1	-11	-2	44*	-1
COc1ccc(C(=O)C(C)OC(=O)c2nc3nccc(C)n3n2)cc1 (configuration not stated)	11	-3	6	15	0
Cc1ccc(C)c(NC(=O)CSc2ccc(S(=O)(=O)N3CCCC3)cn2)c1	-11	-8	3	39*	0
CCC(COC)Oc1cc(NCc2ccccc2)c2ncn(C(C)C)c2c1 (configuration not stated)	15	2	65*	-5	0
CCc1ccc(C2CC(c3ccccc3)n3ncnc3N2)cc1 (configuration not stated)	0	-3	3	42*	2
COc1ccccc1CN1CCC(CNS(=O)(=O)c2cc(-c3onc(C)c3C)ccc2OC)CC1	10	-30	-3	33*	-1
Cc1c(C(=O)NCCc2ccc(S(N)(=O)=O)cc2)cccc1[N+](=O)[O-]	22	-2	0	-5	1
COc1ccc(OC)c(/C=C2/Sc3ccccc3C2=O)c1	-3	16	0	7	34*
Nc1nc(N)c2c(ccc3nccc32)[nH]1	9	52*	-1	-6	-1
O=C(COc1ccc(S(=O)(=O)N2CCCC2)cc1Cl)NCc1ccccn1	-5	-2	-1	-11	0
CCCCCNCc1cccn1C	-14	-10	-2	10	0
SMILES	D2 PAM-1	D2 PAM-2	D2 ag-1	D2 antag	D2 ag-2
CCOc1ccccc1N1CCN(C/C=C/c2ccc(N(C)C)cc2)CC1	-21	-34	0	79*	0
CC(C)Oc1ccc(C2c3c(oc4ccccc4c3=O)C(=O)N2CCCN2CCOCC2)cc1 (configuration not stated)	16	-10	2	19	-1
O=C(CSc1nc(N2CCOCC2)nc(N2CCOCC2)n1)Nc1ccc(Cl)cc1Cl	1	-7	-5	33*	1
CCCn1c2ccccc2c2cnn(CC(=O)NCC3CCN(Cc4ccccc4C)CC3)c(=O)c21	-19	.	.	.	.
NC(=O)c1ccc(NC(=O)c2ccc3c(c2)CCN3S(=O)(=O)c2ccccc2)cc1	6	6	1	-7	0
Cn1c(=O)oc2cc(S(=O)(=O)N3CCC(C(=O)N4CC=C(c5ccccc5)CC4)CC3)ccc21	22	5	-4	41*	0
CCN(CC)S(=O)(=O)c1ccc(C(=O)OCCN2C(=O)c3cccc4c(N5CCOCC5)ccc(c34)C2=O)cc1	5	-3	-5	6	4
Cc1oc2c(c1C(=O)c1ccc(Cl)cc1)C(=O)C(=O)c1ccccc1-2	3	109*	15	1	0
CN(CCOc1cccc(C(F)(F)F)c1)Cc1ccccc1	.	-20	-7	.	.
CC(=O)Cn1c(CN2CCCC2)nc2ccccc2c1=O	-4	-6	-5	35*	1
COc1cc2c(cc1OC)C(c1cc3cc4c(cc3[nH]c1=O)OCO4)N(C(=O)C1CC1)CC2 (configuration not stated)	-7	5	1	33*	-1
CCn1c(C)cc(C(=O)CSc2nnnn2C2CCCC2)c1C	-4	-16	-1	30*	0
Cc1cc(C)n(CCc2nc3c4ccccc4nc(SCc4ccc(Cl)cc4)n3n2)n1	-15	.	.	.	1
COC(=O)c1cc2sc(Cl)cc2n1Cc1nc(-c2ccccc2C)oc1C	25	.	.	.	0
CCOc1ccc(CN(CCc2ccc3c(c2)OCO3)Cc2cc(OC)c(OC)cc2OC)cc1	-2	.	.	.	-1
COc1ccc(-c2cc(C(=O)Nc3cc(C)on3)no2)cc1	-10	-9	-1	3	2
